The list is not random: actives were taken first. Their share in the collection is about 7.4%.
FLuc counter: firefly luciferase modulation, counter-screen for miR-21 project | 6.9% of 360,000 active | AID 588342 | purified FLuc, Km substrates, luminescence inhibition | P08659 | Potency, µM (doses to about 57.5 µM), inactives show at the top dose activity change, negative = inhibition, actives largely listed as inhibitors;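 note: plate controls were vehicle for no effect and reference inhibitor for full effect; nearly all actives have a fitted effect of over 55% in size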
Target sequence (P08659 whole entry, looked up): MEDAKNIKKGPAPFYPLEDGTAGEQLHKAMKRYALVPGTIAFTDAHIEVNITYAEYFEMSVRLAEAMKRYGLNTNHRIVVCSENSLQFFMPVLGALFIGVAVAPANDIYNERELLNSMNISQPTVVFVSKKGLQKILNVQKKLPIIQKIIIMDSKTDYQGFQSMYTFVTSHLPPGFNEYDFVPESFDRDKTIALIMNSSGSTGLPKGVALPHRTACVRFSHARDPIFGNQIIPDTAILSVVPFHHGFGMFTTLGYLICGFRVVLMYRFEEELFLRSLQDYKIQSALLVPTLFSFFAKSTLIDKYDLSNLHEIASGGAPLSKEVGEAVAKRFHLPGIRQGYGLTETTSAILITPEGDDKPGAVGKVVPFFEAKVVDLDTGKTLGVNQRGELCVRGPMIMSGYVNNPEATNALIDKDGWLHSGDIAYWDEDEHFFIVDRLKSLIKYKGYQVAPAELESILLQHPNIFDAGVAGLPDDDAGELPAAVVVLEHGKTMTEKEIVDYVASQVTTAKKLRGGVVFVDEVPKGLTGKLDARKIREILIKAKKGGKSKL
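Purified P. pyralis luciferase (10nM final) with 10uM D-luciferin and 10uM ATP (Km levels) in 50mM Tris acetate pH 7.5, 10mM Mg acetate, 0.01% Tween-20, 0.05% BSA; qHTS 6-point titration, ~60 µM downward; luminescence read.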
ELG1 genotox: induces genotoxicity in HEK293T cells with luciferase-tagged ELG1 | Potency, µM (series often up to 46 µM), without a hit: at the highest dose activity change, positive = activation, most hits filed as activators | AID 504466 | 1.3% of 330,000 active | HEK293T ELG1-luciferase reporter, luminescence, 16 h; note: % of control where 0% means no effect; nearly all actives have a fitted effect of over 60% in size
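HEK293T cells expressing luciferase-tagged ELG1 were exposed to compound or DMSO vehicle for 16 hr at 37 °C and 5% CO2. Luciferase activity was then measured with ONE-Glo after 30 min at room temperature.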
SMN2 splice up: enhancers of SMN2 splice variant expression; HEK293 SMN2-luciferase splicing reporter, luminescence, 30-36 h; Potency, µM (highest dose often 46.1 µM), inactives show at the highest dose activity change, positive = activation, actives largely listed as activators; 2.8% of 210,000 active; AID 1458; note: % of control where 0% means no effect; nearly all actives have a fitted effect of over 55% in size
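HEK293 cells carry an SMN2 […]–luciferase reporter in which exon 7 inclusion puts luciferase in frame. Cells were plated 10-12 h before compound addition, then incubated 30-36 h at 37C. ONE-Glo luminescence was read; sodium butyrate at 4.5 mM final served as control.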
Rab9 prom act: Rab9 promoter activation | 2.8% of 320,000 active | Huh7 Rab9 promoter-luciferase reporter, luminescence, 24 h | Potency, µM (titrated, usually from 9.22 µM), without a hit: at the highest dose activation, negative = inhibition, actives largely listed as activators; note: % of control where 0% means no effect; nearly all actives have a fitted effect of over 60% in size
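Huh7 reporter line, Rab9 promoter upstream of luciferase. Compound exposure 24 h at 37 °C in reduced-serum medium with 10% FBS. Read-out: luminescence.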
p53 reactivator: re-activators of mutant p53 | H1299 p53-A138V BP100-luciferase reporter, luminescence, 24 h | Potency, µM (top dose mostly 92.2 µM), for the others: at the highest dose activity change, positive = activation, usual class: activators | 0.063% of 320,000 active; note: % of control where 0% means no effect; nearly all actives have a fitted effect of over 45% in size
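p53-null H1299 cells stably carrying temperature-sensitive p53-A138V and a BP100-luciferase reporter were pinned with compounds (4-point, 1:5 series) and held 24 hrs at 37 deg C. Luminescence was read 10 min after detection reagent.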
NPC1 prom act: activators of NPC1 promoter; Huh7 NPC1 promoter luciferase reporter, 24 h; Potency, µM (highest dose often 9.22 µM), for inactives: at the top dose activation, actives largely listed as activators; 2.4% of 320,000 active; note: % of control where 0% means no effect; nearly all actives have a fitted effect of over 60% in size
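Huh7 reporter cells (NPC1 promoter driving luciferase) are dosed with compound for 24 h at 37 °C, 5% CO2; luciferase detection reagent is then added and luminescence measured after 10 min at ambient temperature.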
The depositor's hits bear a star; ? = inconclusive; . = not tested or not shown; [ ] = dose if it differs, or a comment. Calls come from the whole dose curve; as a rule, active = well fitted curve in the direction sought with a large enough effect; inconclusive = small, poorly fitted or top-dose-only effect, or another doubt; inactive = no such curve, though single readings can be large; an effect the other way counts as inactive or inconclusive. Potency is the fitted concentration of half-maximal effect.

SMILES	FLuc counter	ELG1 genotox	SMN2 splice up	Rab9 prom act	p53 reactivator	NPC1 prom act
CC(C)N(Cc1ccccc1)S(=O)(=O)c1ccc(-c2cc(C(F)(F)F)on2)s1	5.2%	.	.	.	.	.
Cc1ccc(-n2ncc3c(Nc4cccc(C(F)(F)F)c4)ncnc32)cc1C	15.1µM*	.	.	.	.	.
CC(=O)Nc1ccc2nc(NC(=O)c3ccco3)sc2c1	10.7µM*	?	.	2µM*	.	1.41µM*
O=C(CSc1nc2ccccc2c2ccccc12)c1ccccc1	.	.	-7.6%[9.22 µM]	.	.	.
CCN(CC)S(=O)(=O)c1cccc(NC(=O)COc2ccc(Cl)cc2Br)c1	21.3µM*	-0.8%	-37.2%	-3.3%	7.4%	-0.3%
Cc1cc(/C=N/NC(=O)c2ccc(CN3CCOCC3)cc2)c(C)n1-c1ccccc1	6.75µM*	?	-51.4%	-0.9%	5.7%	0.9%
CCc1nnc(NC(=O)CSc2ccc(-c3ccc(-n4cccn4)cc3)nn2)s1	1.2µM*	5.8µM*	.	2.51µM*	11.4%	?
CCOC(=O)c1scc(-c2ccc(C)cc2)c1S(=O)(=O)Nc1cccc(CC)c1	-13.5%	.	.	.	.	.
Cc1cc(-c2ccccc2)nc(-c2ccccc2)c1C	0.169µM*	20.6µM*	.	?	18.7%	12.1%
O=C(NC(=S)Nc1nc(-c2ccccc2)cs1)c1ccco1	?	-3.1%	-4.8%	-0.9%	-3.0%	5.3%
CCOc1ccc(-c2cc(C(=O)OC)[nH]n2)cc1	9.53µM*	?	.	2.24µM*	7.6%	3.16µM*
COc1ccc2c(c1)C(=O)CC(c1ccc3c(c1)OCCO3)O2 (stereo not given)	21.3µM*	14.5%	.	?	?	?
CCC(=O)Nc1nc2ccc(NC(C)=O)cc2s1	?	?	18.3%	?	?	23.9%
C/C(CC(=O)Nc1ccc(N(C)C)cc1)=N\NC(=O)c1ccc(Cl)cc1Cl	-17.6%	7.6%	.	6.7%	.	-0.9%
Clc1ccc(CN2CCC(CNc3ncnc4onc(-c5ccc(Cl)cc5)c34)CC2)cc1	1.5%	.	-24.0%	.	.	.
C=CCN(c1ccccc1)S(=O)(=O)c1cccc(C(=O)NCc2ccco2)c1	.	-3.1%	.	.	4.2%	.
O=C(O)COc1ccccc1/C=N/NC(=O)CNC(=O)c1ccc(F)cc1	-1.6%	-0.4%	.	-2.1%	-1.1%	8.2%
COc1ccc(CC2(CO)CCN(Cc3cccnc3)CC2)cc1	15.1µM*	5.5%	.	?	7.4%	-1.2%
NS(=O)(=O)c1ccc(NC(=O)c2ccccc2Cl)cc1	-0.8%	-0.7%	-2.5%	-1.1%	-6.0%	-2.4%
COc1ccccc1C(=O)OCC(=O)N1CCC(Cc2ccccc2)CC1	16.9µM*	6.1%	.	-1.6%	10.9%	0.2%
Fc1cccc(-c2cc3nc4c(c(NCc5ccco5)n3n2)CCCC4)c1	7.57µM*	17.0%	11.2µM*	?	?	?
COC(=O)CC(NC(=O)c1ccc(C)cc1)c1ccccc1 (stereo not given)	3.79µM*	7.5%	-3.9%	5.0%	1.9%	1.7%
C=C(C)[C@H]1CC[C@]2(CO)CC[C@]3(C)[C@@H](CC[C@H]4[C@@]5(C)CC[C@@H](O)C(C)(C)[C@@H]5CC[C@@]43C)[C@H]12	.	.	-4.7%[20.6 µM]	.	.	.
CC(=O)c1cnc2nc(SCc3ccc(C)cc3)nn2c1C	-6.9%	0.1%	.	4.0%	.	-2.7%
O=C(CSc1nnc(Nc2ccccc2)s1)Nc1cccc(S(=O)(=O)N2CCCCC2)c1	12µM*	-1.1%	-22.5%	-5.0%	-4.8%	2.9%
SMILES	FLuc counter	ELG1 genotox	SMN2 splice up	Rab9 prom act	p53 reactivator	NPC1 prom act
CCOC(=O)c1cc2c(=O)n3ccccc3nc2n(CCCOC)c1=NC(=O)c1c(-c2c(F)cccc2Cl)noc1C	-6.0%	.	1.5%	.	.	.
CC(=O)Nc1ccc(S(=O)(=O)Nc2nc3ccccc3nc2Nc2cccc(O)c2)cc1	?	4.9%	.	-0.1%	2.5%	-6.3%
Cc1ccccc1N=C1NC(=O)CS1	-0.1%	1.1%	-10.5%	3.3%	-0.1%	-3.2%
CC(C)(C)C(C(=O)Oc1ccccc1)c1ccccc1 (stereo not given)	3.8%	-2.1%	.	-1.9%	5.7%	1.3%
CCN(C(=O)COC(=O)CNC(=O)c1sc2ccccc2c1Cl)C1CCCCC1	12µM*	2.3%	.	3.3%	2.6%	-3.6%
COc1cccc(C(c2sc3nc(-c4ccco4)nn3c2O)N2CCC3(CC2)OCCO3)c1 (stereo not given)	-18.7%	.	.	.	.	.
CC(=O)c1ccc(NC(=O)Nc2ccccc2)cc1	7.57µM*	1.84µM*	11.2µM*	0.316µM*	?	0.447µM*
C(#Cc1ccc2c(c1)COc1c3ccccc3nn1-2)c1ccccc1	12µM*	?	.	?	?	?
Cc1ccc(OCc2cn3cccnc3n2)cc1	21.3µM*	18.4µM*	8.91µM*	2.82µM*	?	3.55µM*
CCn1cnc2cc(NCc3ccc(N(C)C)cc3)ccc21	?	?	-18.1%	-3.0%	10.1%	0.1%
Cc1cccc(-c2nc(Cn3c(=O)cc(-c4ccccc4)c4c(C)nn(C)c43)c(C)o2)c1	0.8%	.	.	.	.	.
Cc1cc(-c2ccccc2)nc(N(C)N)c1S(C)(=O)=O	-2.8%	5.7%	-9.3%	-4.0%	-2.1%	-3.5%
CCOc1ccc(/C=C/C(=O)OCC(=O)Nc2cccc(S(=O)(=O)N3CCCC3)c2)cc1	2.13µM*	-1.2%	.	-0.7%	?	-0.8%
CC(=O)Nc1c(O)nc(SCC(=O)Nc2ccc(C(C)=O)cc2)[nH]c1=O	?	9.2µM*	?	?	?	?
COc1ccc(/C=C/C(=O)c2ccccc2)cc1COc1ccc(F)cc1	9.53µM*	-2.3%	-18.5%	-5.3%	9.7%	-2.4%
CC(=O)c1sc(NC(=O)c2cc(=O)c3ccccc3o2)nc1C	7.57µM*	?	11.2µM*	3.16µM*	19.4%	2.51µM*
Cn1nnnc1SCCCNCc1ccc(-c2ccc(F)c(Cl)c2)o1	5.4%	.	.	.	.	.
CC(=O)c1cccc(NC(=O)Nc2ccccc2)c1	12µM*	1.9%	.	16.4%	14.3%	24.6%
CCOC(=O)C(=O)Cc1nc2ccccc2s1	19µM*	2.3%	.	12.2%	3.7%	2.7%
COc1ccc(-c2cc(C(=O)Nc3ccc(C(N)=O)cc3)c3ccccc3n2)cc1OC	3.38µM*	-1.0%	?	25.4%	-10.6%	10.3%
CN1CCCC1CCNc1ccc2c(=O)c3ccccc3oc2c1 (stereo not given)	10.7µM*	?	.	?	2.1%	?
COc1cccc2cc(-c3ccnc(=S)[nH]3)oc12	-18.5%	3.4%	11.2µM*	4.3%	-0.5%	4.5%
Cc1ccc(S(=O)(=O)N2CCOCC2)cc1C(=O)OCC(=O)c1ccc(Br)cc1	3.79µM*	-2.5%	.	-4.2%	-2.1%	0.2%

Compound activity: PubChem BioAssay, National Center for Advancing Translational Sciences (NCATS)
